Assay results from PubChem BioAssay (Tox21).
Inconclusive results are not listed. A call without a number means that no potency is given here. Active and inactive are the calls of the source. Calls follow the shape of the dose curve; as a rule, active = well fitted inhibition curve with a large enough effect in the repeat runs; inconclusive = weak or mixed curves; inactive = no such curve, though single readings can be large or run the other way.

Target: Cytochrome P450 3A4 (Homo sapiens) (UniProt P08684)
Sequence (P08684 whole entry, looked up): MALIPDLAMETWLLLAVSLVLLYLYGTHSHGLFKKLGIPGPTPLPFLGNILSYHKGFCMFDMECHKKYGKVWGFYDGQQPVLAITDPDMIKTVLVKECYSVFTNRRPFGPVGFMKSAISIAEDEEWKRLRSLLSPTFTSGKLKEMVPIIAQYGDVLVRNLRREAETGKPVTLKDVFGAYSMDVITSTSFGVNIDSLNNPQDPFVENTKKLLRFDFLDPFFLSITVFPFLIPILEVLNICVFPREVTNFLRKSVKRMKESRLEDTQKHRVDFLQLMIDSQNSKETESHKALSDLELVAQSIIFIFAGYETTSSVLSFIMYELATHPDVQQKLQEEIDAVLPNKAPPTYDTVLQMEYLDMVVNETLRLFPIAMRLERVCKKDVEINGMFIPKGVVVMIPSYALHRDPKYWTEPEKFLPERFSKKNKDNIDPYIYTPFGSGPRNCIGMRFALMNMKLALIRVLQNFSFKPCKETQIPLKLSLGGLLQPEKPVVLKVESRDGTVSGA
Experiment: Cytochrome P450 Family 3 Subfamily A Member 4 (CYP3A4) small molecule antagonists: luciferase reporter qHTS assay (AID 1671201); also: nearly all actives have a fitted effect of over 50% in size
Details: P450-Glo CYP3A4 enzyme, luciferin luminescence, 1 h; series mostly up to 115 µM
In short: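 Luminescent readout (RLU) proportional to CYP3A4 activity, from luciferin generated off a proluciferin substrate. Enzyme–substrate mix plus compound 10 min at room temp, NADPH regeneration 1 h, detection reagent 20 min.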
Potency is read from the fitted curve at half-maximal effect.

Row | SMILES | Potency
1 | NC(=O)c1cc[n+](CC2=C(C(=O)[O-])N3C(=O)[C@@H](NC(=O)Cc4cccs4)[C@H]3SC2)cc1 | inactive
2 | Cc1ccc(Cl)c(OCC(O)CNC(C)(C)C)c1 (stereo not given) | inactive
3 | Cc1ccccc1CCO | inactive
4 | CC(COc1ccccc1)NC(C)C(O)c1ccc(O)cc1 (stereo not given) | inactive
5 | O=C(c1ccco1)N1CCNCC1 | inactive
6 | C=CCCC | inactive
7 | Cc1cc(C)n(CO)n1 | inactive
8 | CCCCCCCCCCCCN1CCOCC1 | inactive
9 | CCC(CC)C(=O)O | inactive
10 | COc1ccc(C(=O)c2ccc(C)cc2)c(O)c1 | inactive
11 | COc1ccc(/C(C)=C/C(=O)O)c(OC)c1 | inactive
12 | CC(C)(C)NCC(O)COc1ccc(NC(=O)NC2CCCCC2)cc1 (stereo not given) | inactive
13 | COc1cccc([C@H](O)C2CCN(CCc3ccc(F)cc3)CC2)c1OC | inactive
14 | CC1=C(C)C(=O)C(C(CCCCCC(=O)O)c2ccccc2)=C(C)C1=O (stereo not given) | inactive
15 | CCCCCCCCCCCCCCCCC(=O)O | inactive
16 | S=c1[nH][nH]c(=S)s1 | inactive
17 | O=C(OCCOCCOCCOC(=O)c1ccccc1)c1ccccc1 | inactive
18 | CC[C@H](NC(C)C)[C@H](O)c1ccc(O)c2[nH]c(=O)ccc12 | inactive
19 | Cc1nc(C)c(C)nc1C | inactive
20 | O=C(O)c1cc(C(=O)O)c(C(=O)O)cc1C(=O)O | inactive
21 | CCOC(C)OCC | inactive
22 | COC(=O)c1cc(Cl)ccc1[N+](=O)[O-] | inactive
23 | N#CCCCC(C#N)CCC#N (stereo not given) | inactive
24 | CCc1ccc2c(c1)C(=O)c1ccccc1C2=O | 17.8 µM (active)
25 | CC(O)CN (stereo not given) | inactive
